The record followed here is PubChem BioAssay (NCI).

Compounds without any hit were thinned out: in the full panel of roughly 79,000, 15% have a hit. A number with no mark means an inactive call. Active and inactive are the calls of the source. Cut-off read from the data, not from the text of the source: active = growth inhibition above about 70%; inactive = the rest.

The first assay can be described thus: NCI Yeast Anticancer Drug Screen. Data for the sgs1 mgt1 strain (AID 161).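 Note: 0% = growth of cultures given vehicle only.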 Conditions: S. cerevisiae sgs1 mgt1 strain, at 50.0 µM, active compounds read high. The gist of the method: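 Compounds are added to genetically altered yeast, and growth is compared with cultures given vehicle alone to give percent inhibition.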
Regarding `CCN(CC)C(=O)c1cc2c(cc1[N+](=O)[O-])OCO2`, the growth inhibition was 3.65%.

For `CC(=O)n1[nH]c(=O)n(-c2ccc(Cl)cc2)c1=O`, the growth inhibition is -30.1%.

Turning to `CCC(C)NCC/C(=C\[Si](C)(C)C)c1ccccc1` (stereo not given), the growth inhibition was -11.4%.

Take `COc1ccc(Cl)cc1NC(=O)c1ccccc1C(=O)O`: the growth inhibition was -3.2%.

For `CC(=O)c1c(O)cccc1O`, the growth inhibition was -1.75%.

For `Cc1ccc2snc(C(=O)O)c2c1[N+](=O)[O-]`, the growth inhibition is 4.1%.

For the molecule `COC1(OC)C2(Cl)CC(C(=O)O)C1(Cl)C(Cl)=C2Cl` (stereo not given), the growth inhibition was 19.6%.

On to `CC(CN1CCCC1)(Oc1ccccc1)C(=O)c1ccccc1` (stereo not given), for which the growth inhibition is 15.1%.

Turning to `ClC(Cl)=C(c1ccccc1)c1ccccc1`, the growth inhibition is 36.5%.

Turning to `C#CC(C)(C)CC`, the growth inhibition is 8.35%.

As for `C[N+]([O-])(C/C=C/c1ccccc1)c1ccccc1` (stereo not given), the growth inhibition is -2.65%.

On to `CC(C)C1(C(C)C)OCC(CO)O1` (stereo not given), for which the growth inhibition was -7.85%.

As to `CC1=C(OCCCl)C2CC1C1C(=O)N(c3ccccc3)C(=O)C21` (stereo not given), the growth inhibition is -1.85%.

On to `COC(=O)c1ccccc1Cl`, for which the growth inhibition is 9.05%.

With `C=CCC(O)CC=C`, the growth inhibition is 7.15%.

In the case of `OCCSc1ccc(Cl)cc1`, the growth inhibition is 5.95%.

As to `N#CC(C#N)=CC(C#N)C#N`, the growth inhibition was -12.2%.

Regarding `CC1CNC(=S)O1` (stereo not given), the growth inhibition is 5.05%.

Consider `C[N+](C)(C)CCC(=O)N1C/C(=C\c2ccccc2)C(=O)/C(=C/c2ccccc2)C1`, for which the growth inhibition is -34.1%.

Turning to `NC(=O)Cc1csc(Br)n1`, the growth inhibition was -6.2%.

`Nc1ncnc2nc(N3CCN(CCO)CC3)[nH]c12`: the growth inhibition was -34.1%.

Consider `Cc1ccc(SC(C)/C=C/NNC2=NC(c3ccccc3)C(c3ccccc3)=NN2)cc1` (stereo not given), for which the growth inhibition is 6.05%.

On to `O=c1nc(Sc2ccccc2)ccn1C1OC(CO)C(O)C1O` (stereo not given), for which the growth inhibition was -1.45%.

For the molecule `C[N+]1(C)CCC(C(=O)c2ccccc2)CC1`, the growth inhibition was 5.6%.

`N=C1C(O)=CC(=O)C(O)=C1C(=O)O`: the growth inhibition is 0%.

Take `CCNC(=O)OC1C=CS(=O)(=O)C1` (stereo not given): the growth inhibition was -0.45%.

On to `S=c1[nH]nc2nc3c4ccccc4c4ccccc4c3nn12`, for which the growth inhibition was 10.3%.

`Cc1ccc(S(=O)c2ccccc2C(O)(C(F)(F)F)C(F)(F)F)cc1` (stereo not given): the growth inhibition is 74.6% (active).

In the case of `OC1CCCCC2CC2C1O` (stereo not given), the growth inhibition is 6.8%.

Take `CN(C)CC1CC=CCC1CN(C)C` (stereo not given): the growth inhibition was -5.6%.

Consider `CCCCOC1NC(=O)NC(=O)C1(F)C(=O)OCC` (stereo not given), for which the growth inhibition is 5.45%.

As for `CC(=O)Nc1ccc(CCNC(=O)c2ccc3ccccc3c2O)cc1`, the growth inhibition was -15.2%.

`O=C(Nc1nc(=S)[nH][nH]1)C(=O)C1C(=O)Nc2ccccc2S1=O` (stereo not given): the growth inhibition was -4.2%.

Regarding `CCOP(=O)(OCC)/C(C#N)=C/c1c(C)[nH]c2ccccc12`, the growth inhibition is 18.6%.

With `Cc1cc(C)c(C#N)c(SC(C(=O)NC(C)(C)C)c2ccccc2)n1` (stereo not given), the growth inhibition is 8.75%.

Consider `CCN(CC)CCOC(=O)c1c(C)cc(C)cc1C`, for which the growth inhibition is 4.9%.

Turning to `Nc1nc(N)c2[nH]cnc2n1` (tested in a mixture with another compound), the growth inhibition is -31.6%.

For the molecule `CC(C)N(CC(=O)O)CC(=O)O`, the growth inhibition is -21.1%.

Turning to `Cc1c(CCOC=O)c(=O)[nH]c2nncn12`, the growth inhibition is -18.3%.

Turning to `CC(=O)Oc1c2oc3cc(O)c(O)cc3c2c(OC(C)=O)c2oc3cc(O)c(O)cc3c12`, the growth inhibition was -1.15%.

A further assay is described as follows: NCI Yeast Anticancer Drug Screen. Data for the cln2 rad14 strain (AID 165).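 Note: 0% = growth equal to vehicle treated cultures.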 To be noted: S. cerevisiae cln2 rad14 strain, at 50.0 µM, active compounds read high. The gist of the method: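 Relative to vehicle controls, growth inhibition of compound-treated cln2 rad14 yeast was recorded.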
For `CCN(CC)C(=O)c1cc2c(cc1[N+](=O)[O-])OCO2`, the growth inhibition is -45.8%.

Turning to `CC(=O)n1[nH]c(=O)n(-c2ccc(Cl)cc2)c1=O`, the growth inhibition was 2.1%.

In the case of `CCC(C)NCC/C(=C\[Si](C)(C)C)c1ccccc1` (stereo not given), the growth inhibition was 11.7%.

With `COc1ccc(Cl)cc1NC(=O)c1ccccc1C(=O)O`, the growth inhibition is -4.3%.

With `CC(=O)c1c(O)cccc1O`, the growth inhibition was 8.7%.

Regarding `Cc1ccc2snc(C(=O)O)c2c1[N+](=O)[O-]`, the growth inhibition is -1.65%.

`COC1(OC)C2(Cl)CC(C(=O)O)C1(Cl)C(Cl)=C2Cl` (stereo not given): the growth inhibition is -51.7%.

As for `CC(CN1CCCC1)(Oc1ccccc1)C(=O)c1ccccc1` (stereo not given), the growth inhibition is 7.8%.

For `ClC(Cl)=C(c1ccccc1)c1ccccc1`, the growth inhibition was 7.15%.

Take `C#CC(C)(C)CC`: the growth inhibition was 19.8%.

As for `C[N+]([O-])(C/C=C/c1ccccc1)c1ccccc1` (stereo not given), the growth inhibition was 5.45%.

Regarding `CC(C)C1(C(C)C)OCC(CO)O1` (stereo not given), the growth inhibition was -60.2%.

Regarding `CC1=C(OCCCl)C2CC1C1C(=O)N(c3ccccc3)C(=O)C21` (stereo not given), the growth inhibition is -0.4%.

Turning to `COC(=O)c1ccccc1Cl`, the growth inhibition was -14.3%.

Regarding `C=CCC(O)CC=C`, the growth inhibition was -6.5%.

Regarding `OCCSc1ccc(Cl)cc1`, the growth inhibition was -31.5%.

`N#CC(C#N)=CC(C#N)C#N`: the growth inhibition is -65.1%.

In the case of `CC1CNC(=S)O1` (stereo not given), the growth inhibition was -7.05%.

In the case of `C[N+](C)(C)CCC(=O)N1C/C(=C\c2ccccc2)C(=O)/C(=C/c2ccccc2)C1`, the growth inhibition was 8.75%.

Take `NC(=O)Cc1csc(Br)n1`: the growth inhibition was -32.2%.

With `Nc1ncnc2nc(N3CCN(CCO)CC3)[nH]c12`, the growth inhibition was -29.5%.

Take `Cc1ccc(SC(C)/C=C/NNC2=NC(c3ccccc3)C(c3ccccc3)=NN2)cc1` (stereo not given): the growth inhibition is 30.4%.

In the case of `O=c1nc(Sc2ccccc2)ccn1C1OC(CO)C(O)C1O` (stereo not given), the growth inhibition is 9.35%.

Consider `C[N+]1(C)CCC(C(=O)c2ccccc2)CC1`, for which the growth inhibition was -17.9%.

`N=C1C(O)=CC(=O)C(O)=C1C(=O)O`: the growth inhibition was 1.95%.

For the molecule `CCNC(=O)OC1C=CS(=O)(=O)C1` (stereo not given), the growth inhibition was -5.55%.

Regarding `S=c1[nH]nc2nc3c4ccccc4c4ccccc4c3nn12`, the growth inhibition was 14.2%.

As to `Cc1ccc(S(=O)c2ccccc2C(O)(C(F)(F)F)C(F)(F)F)cc1` (stereo not given), the growth inhibition is 59.6%.

Turning to `OC1CCCCC2CC2C1O` (stereo not given), the growth inhibition was -44.7%.

In the case of `CN(C)CC1CC=CCC1CN(C)C` (stereo not given), the growth inhibition was -15.7%.

Take `CCCCOC1NC(=O)NC(=O)C1(F)C(=O)OCC` (stereo not given): the growth inhibition is 9.4%.

Turning to `CC(=O)Nc1ccc(CCNC(=O)c2ccc3ccccc3c2O)cc1`, the growth inhibition was -6.35%.

On to `O=C(Nc1nc(=S)[nH][nH]1)C(=O)C1C(=O)Nc2ccccc2S1=O` (stereo not given), for which the growth inhibition was 4%.

On to `CCOP(=O)(OCC)/C(C#N)=C/c1c(C)[nH]c2ccccc12`, for which the growth inhibition is 13.4%.

On to `Cc1cc(C)c(C#N)c(SC(C(=O)NC(C)(C)C)c2ccccc2)n1` (stereo not given), for which the growth inhibition was 18%.

For `CCN(CC)CCOC(=O)c1c(C)cc(C)cc1C`, the growth inhibition is -41.5%.

With `Nc1nc(N)c2[nH]cnc2n1` (tested in a mixture with another compound), the growth inhibition was 11.3%.

As for `CC(C)N(CC(=O)O)CC(=O)O`, the growth inhibition is -5%.

Regarding `Cc1c(CCOC=O)c(=O)[nH]c2nncn12`, the growth inhibition is 16.9%.

Regarding `CC(=O)Oc1c2oc3cc(O)c(O)cc3c2c(OC(C)=O)c2oc3cc(O)c(O)cc3c12`, the growth inhibition is -5.45%.
